Assays:
Assay in all cases: log2 ratio of Biotin-Ahx-Ub-VS probe labelling (fragment/DMSO); higher = less target engagement (more negative = stronger competition), active = hit call of the paper (q ≤ 0.05, log2 ratio ≤ -1)
Conditions in all cases: compound concentration: 200 uM; treatment time: 3 h
USP16 = USP16 (UniProt Q9Y5T5)
Summary of the method: (§1)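 Labelling with Biotin-Ahx-Ub-VS (0.5 µM final, 1 h) followed a 3 h triplicate treatment of HEK293T lysate (495 µg per sample, Tris/CHAPS/IGEPAL buffer with protease inhibitors) with fragment at 200 µM or vehicle. Labelled DUBs were NeutrAvidin-enriched, digested with LysC and trypsin, and run by diaPASEF LC-MS/MS. The values, average log2 fragment/vehicle ratios by unpaired t-test, come from global-median-normalised Spectronaut label-free quantities. Proteins with ≥2 unique peptides were used.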

USP19 = biological target: T1, USP19 (UniProt O94966)
T1 sequence (whole entry): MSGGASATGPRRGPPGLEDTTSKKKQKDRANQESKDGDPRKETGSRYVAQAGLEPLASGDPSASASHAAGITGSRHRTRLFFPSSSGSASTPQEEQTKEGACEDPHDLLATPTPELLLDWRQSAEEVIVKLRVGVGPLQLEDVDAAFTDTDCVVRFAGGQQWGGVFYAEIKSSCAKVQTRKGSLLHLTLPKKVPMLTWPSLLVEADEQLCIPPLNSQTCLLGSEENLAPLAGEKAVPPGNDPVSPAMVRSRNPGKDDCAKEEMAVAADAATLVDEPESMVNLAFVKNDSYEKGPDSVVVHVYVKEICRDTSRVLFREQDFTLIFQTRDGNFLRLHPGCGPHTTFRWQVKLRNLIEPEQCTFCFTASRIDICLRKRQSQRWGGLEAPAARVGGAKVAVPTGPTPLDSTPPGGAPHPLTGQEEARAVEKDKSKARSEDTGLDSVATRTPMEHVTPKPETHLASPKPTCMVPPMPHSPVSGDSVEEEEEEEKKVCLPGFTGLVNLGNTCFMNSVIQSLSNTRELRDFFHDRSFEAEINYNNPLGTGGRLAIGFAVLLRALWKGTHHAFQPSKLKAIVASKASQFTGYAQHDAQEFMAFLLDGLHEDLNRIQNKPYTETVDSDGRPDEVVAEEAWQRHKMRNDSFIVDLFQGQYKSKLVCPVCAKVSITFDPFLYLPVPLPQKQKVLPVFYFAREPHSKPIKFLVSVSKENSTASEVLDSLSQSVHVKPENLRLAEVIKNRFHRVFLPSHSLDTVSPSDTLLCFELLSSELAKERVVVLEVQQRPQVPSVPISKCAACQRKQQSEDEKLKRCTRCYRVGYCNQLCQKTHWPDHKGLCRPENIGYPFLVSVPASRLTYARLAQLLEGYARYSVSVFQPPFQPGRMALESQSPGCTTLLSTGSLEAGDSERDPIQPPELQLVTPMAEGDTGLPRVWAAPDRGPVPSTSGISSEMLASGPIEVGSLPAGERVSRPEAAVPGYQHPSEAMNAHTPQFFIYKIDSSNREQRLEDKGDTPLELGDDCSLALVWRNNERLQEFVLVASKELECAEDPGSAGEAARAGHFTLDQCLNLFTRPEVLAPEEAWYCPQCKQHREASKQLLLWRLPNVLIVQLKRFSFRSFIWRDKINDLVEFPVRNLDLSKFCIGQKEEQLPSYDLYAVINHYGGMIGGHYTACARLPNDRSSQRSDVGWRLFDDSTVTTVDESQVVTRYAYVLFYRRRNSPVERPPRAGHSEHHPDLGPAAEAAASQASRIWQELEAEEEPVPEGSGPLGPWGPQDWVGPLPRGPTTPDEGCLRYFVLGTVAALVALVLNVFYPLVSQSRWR
Summary of the method: as §1

USP24 = USP24 (UniProt Q9UPU5)
Sequence of USP24 (Q9UPU5 whole entry): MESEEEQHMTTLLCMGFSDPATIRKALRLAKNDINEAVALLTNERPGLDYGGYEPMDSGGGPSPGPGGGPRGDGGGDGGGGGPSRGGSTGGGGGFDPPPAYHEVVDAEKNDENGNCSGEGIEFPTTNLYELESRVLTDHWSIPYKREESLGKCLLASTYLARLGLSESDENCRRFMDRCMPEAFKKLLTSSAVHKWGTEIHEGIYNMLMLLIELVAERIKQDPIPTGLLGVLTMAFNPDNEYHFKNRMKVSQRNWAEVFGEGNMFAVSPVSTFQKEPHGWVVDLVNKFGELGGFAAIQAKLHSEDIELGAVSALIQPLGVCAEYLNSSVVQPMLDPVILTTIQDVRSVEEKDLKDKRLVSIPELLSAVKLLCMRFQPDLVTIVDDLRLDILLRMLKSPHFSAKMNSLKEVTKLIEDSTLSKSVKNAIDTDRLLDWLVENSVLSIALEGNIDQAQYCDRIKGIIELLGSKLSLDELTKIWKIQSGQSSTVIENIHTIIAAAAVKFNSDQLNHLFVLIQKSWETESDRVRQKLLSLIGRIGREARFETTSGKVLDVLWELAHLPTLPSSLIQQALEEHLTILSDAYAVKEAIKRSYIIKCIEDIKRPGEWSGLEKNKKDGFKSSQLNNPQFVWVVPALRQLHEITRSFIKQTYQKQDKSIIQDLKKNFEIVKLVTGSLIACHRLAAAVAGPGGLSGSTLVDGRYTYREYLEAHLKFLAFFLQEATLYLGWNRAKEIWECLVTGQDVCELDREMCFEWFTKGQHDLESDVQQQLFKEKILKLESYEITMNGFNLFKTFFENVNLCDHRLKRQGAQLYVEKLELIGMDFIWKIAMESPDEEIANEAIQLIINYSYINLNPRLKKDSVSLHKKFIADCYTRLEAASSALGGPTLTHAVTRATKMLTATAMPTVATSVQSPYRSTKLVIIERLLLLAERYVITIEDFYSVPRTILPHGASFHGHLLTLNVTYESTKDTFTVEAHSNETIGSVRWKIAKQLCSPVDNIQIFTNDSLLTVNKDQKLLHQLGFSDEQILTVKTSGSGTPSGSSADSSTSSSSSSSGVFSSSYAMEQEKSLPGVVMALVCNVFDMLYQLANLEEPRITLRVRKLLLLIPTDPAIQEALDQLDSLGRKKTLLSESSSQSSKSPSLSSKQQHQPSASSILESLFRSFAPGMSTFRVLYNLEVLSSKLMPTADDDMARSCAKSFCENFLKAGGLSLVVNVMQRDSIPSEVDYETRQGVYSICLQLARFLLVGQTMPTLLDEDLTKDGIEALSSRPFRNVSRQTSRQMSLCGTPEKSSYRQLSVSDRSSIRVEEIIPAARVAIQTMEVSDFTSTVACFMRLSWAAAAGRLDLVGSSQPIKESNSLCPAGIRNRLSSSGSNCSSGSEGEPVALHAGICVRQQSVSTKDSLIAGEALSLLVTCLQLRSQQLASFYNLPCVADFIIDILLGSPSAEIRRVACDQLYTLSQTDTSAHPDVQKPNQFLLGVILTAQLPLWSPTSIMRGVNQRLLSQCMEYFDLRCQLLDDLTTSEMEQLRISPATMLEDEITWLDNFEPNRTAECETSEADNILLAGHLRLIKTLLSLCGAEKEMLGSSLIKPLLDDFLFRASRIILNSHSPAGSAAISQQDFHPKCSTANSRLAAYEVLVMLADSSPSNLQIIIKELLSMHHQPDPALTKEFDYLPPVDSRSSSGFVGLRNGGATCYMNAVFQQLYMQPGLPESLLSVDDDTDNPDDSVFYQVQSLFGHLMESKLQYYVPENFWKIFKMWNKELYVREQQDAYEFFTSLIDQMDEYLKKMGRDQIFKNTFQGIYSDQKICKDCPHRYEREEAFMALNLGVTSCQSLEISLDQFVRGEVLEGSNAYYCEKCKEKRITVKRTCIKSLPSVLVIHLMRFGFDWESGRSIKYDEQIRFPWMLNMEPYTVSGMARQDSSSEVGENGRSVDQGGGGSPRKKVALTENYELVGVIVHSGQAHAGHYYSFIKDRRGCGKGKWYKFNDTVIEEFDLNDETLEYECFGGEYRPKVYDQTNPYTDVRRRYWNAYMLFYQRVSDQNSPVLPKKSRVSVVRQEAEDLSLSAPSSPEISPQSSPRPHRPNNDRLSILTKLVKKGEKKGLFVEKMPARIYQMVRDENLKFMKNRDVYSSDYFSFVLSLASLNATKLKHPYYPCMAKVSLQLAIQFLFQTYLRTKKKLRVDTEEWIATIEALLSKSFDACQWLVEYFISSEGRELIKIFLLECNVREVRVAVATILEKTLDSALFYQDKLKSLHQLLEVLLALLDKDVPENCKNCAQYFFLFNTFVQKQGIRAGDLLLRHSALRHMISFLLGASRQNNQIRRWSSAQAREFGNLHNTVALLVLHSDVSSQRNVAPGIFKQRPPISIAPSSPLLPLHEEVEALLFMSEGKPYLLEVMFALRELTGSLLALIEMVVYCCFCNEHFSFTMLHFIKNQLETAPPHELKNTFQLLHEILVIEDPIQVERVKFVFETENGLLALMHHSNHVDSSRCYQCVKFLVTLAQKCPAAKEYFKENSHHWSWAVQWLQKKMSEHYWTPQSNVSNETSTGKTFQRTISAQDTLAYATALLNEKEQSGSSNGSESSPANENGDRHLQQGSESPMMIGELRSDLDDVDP
Summary of the method: as §1

USP25 = biological target: T2, USP25 (UniProt Q9UHP3)
T2 sequence (whole entry): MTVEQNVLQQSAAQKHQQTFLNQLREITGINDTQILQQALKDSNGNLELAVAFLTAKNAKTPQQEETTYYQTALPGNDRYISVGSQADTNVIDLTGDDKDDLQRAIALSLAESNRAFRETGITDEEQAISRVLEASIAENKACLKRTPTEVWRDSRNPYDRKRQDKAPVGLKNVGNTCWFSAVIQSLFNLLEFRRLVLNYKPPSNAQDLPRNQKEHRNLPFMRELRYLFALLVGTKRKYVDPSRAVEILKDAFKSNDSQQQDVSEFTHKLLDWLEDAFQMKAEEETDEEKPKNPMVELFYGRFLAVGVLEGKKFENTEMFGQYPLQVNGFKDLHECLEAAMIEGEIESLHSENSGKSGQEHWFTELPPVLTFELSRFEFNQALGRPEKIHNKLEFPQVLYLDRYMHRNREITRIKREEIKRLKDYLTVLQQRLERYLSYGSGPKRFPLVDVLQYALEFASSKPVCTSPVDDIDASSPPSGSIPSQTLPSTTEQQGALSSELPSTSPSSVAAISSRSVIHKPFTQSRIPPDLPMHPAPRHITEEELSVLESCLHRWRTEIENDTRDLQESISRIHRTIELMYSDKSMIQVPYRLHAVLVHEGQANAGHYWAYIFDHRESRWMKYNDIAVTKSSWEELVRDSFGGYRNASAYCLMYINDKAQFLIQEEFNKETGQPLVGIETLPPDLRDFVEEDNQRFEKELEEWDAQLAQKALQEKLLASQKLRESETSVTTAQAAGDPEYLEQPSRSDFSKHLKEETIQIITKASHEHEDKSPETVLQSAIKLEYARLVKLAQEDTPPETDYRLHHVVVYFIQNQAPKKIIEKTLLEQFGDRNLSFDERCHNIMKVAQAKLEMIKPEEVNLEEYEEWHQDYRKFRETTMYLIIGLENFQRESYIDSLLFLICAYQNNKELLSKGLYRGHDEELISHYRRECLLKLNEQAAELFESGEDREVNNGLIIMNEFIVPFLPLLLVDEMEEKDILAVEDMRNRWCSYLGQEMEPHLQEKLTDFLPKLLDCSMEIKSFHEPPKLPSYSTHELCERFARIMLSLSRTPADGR
Summary of the method: as §1

USP28 = biological target: T3, USP28 (UniProt Q96RU2)
T3 sequence (whole entry): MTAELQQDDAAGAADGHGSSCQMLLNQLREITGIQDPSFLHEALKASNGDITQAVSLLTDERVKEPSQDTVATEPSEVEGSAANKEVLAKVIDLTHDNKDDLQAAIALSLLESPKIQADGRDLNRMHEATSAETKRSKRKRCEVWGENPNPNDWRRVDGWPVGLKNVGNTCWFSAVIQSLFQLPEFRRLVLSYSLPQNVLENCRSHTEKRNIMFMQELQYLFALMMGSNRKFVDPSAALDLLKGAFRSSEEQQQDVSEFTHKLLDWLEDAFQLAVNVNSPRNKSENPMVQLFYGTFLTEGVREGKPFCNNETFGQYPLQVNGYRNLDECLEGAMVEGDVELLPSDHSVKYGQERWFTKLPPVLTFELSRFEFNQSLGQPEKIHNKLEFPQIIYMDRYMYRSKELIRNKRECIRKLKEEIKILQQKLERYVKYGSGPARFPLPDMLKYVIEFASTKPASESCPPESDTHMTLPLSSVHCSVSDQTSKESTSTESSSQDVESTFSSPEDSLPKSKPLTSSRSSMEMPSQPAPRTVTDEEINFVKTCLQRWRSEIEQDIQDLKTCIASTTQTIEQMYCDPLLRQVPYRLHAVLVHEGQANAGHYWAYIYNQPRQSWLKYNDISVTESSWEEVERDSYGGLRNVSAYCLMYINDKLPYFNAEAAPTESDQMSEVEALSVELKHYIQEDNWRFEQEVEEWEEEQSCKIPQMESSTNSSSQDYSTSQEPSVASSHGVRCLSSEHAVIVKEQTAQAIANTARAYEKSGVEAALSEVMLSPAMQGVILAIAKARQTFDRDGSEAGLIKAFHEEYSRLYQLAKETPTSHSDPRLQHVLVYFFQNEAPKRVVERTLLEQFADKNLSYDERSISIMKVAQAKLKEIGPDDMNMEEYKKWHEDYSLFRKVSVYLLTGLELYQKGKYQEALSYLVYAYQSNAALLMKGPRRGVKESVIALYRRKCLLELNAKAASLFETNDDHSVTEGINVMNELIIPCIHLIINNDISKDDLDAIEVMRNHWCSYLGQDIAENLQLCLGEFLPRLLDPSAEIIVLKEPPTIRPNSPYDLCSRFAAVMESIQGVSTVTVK
Summary of the method: as §1

Measured: log2 ratio of Biotin-Ahx-Ub-VS probe labelling

Sequence of USP16 (Q9Y5T5 whole entry, looked up, the tested form may be a part): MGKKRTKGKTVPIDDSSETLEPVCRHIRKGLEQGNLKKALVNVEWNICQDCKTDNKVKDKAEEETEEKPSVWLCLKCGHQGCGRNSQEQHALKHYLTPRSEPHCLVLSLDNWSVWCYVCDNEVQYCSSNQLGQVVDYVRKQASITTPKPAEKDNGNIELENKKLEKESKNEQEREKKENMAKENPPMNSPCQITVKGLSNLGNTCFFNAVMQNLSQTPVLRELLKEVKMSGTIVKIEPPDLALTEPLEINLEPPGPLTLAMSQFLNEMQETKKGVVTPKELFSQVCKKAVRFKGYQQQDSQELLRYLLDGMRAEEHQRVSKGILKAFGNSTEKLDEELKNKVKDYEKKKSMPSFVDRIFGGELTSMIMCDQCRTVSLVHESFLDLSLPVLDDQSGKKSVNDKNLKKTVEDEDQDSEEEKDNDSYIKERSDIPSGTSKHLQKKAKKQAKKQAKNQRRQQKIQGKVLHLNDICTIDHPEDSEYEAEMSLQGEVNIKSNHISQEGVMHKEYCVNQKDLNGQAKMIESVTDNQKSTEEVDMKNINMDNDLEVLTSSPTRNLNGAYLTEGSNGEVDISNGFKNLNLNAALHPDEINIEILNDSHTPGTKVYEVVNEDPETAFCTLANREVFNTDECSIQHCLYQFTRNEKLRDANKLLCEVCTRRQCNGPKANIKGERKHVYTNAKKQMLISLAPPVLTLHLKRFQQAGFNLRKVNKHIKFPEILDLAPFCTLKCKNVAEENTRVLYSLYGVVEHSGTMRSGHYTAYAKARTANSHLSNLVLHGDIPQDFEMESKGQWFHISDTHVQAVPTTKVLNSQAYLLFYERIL

C[C@H]1CN(C(=O)CCl)CCN1C(=O)c1cnn(C)c1.Cl
inactive: USP16 -0.146 | USP19 -0.18 | USP24 -0.132 | USP25 -0.0187 | USP28 -0.325
